In PubChem BioAssay AID797 (University of Pittsburgh Molecular Library Screening Center, 2007):
In all, about 200,000 compounds went through this assay and about 110 (0.055%) were called active. Rule as the data show it: active = inhibition above about 50%; inactive = the rest. The entries come from a sample that favours actives as a whole. Where a SMILES comes first, the peptide text is derived from it. [ ]: non-standard residue; d: D form. ξ: configuration not given here. ξM = CSCCC(N)C(=O)O

What follows are compounds tested against Serine/threonine-protein kinase D1 (Homo sapiens) (UniProt Q15139) (assay: protein kinase D1 activity blockers – biochemical, fluorescence polarization (AID 797)). Settings: PKD1 kinase fluorescence polarization assay; stronger effect = higher value; concentration not given here.
Chain of Serine/threonine-protein kinase D1 (Homo sapiens) (Q15139 whole entry, looked up): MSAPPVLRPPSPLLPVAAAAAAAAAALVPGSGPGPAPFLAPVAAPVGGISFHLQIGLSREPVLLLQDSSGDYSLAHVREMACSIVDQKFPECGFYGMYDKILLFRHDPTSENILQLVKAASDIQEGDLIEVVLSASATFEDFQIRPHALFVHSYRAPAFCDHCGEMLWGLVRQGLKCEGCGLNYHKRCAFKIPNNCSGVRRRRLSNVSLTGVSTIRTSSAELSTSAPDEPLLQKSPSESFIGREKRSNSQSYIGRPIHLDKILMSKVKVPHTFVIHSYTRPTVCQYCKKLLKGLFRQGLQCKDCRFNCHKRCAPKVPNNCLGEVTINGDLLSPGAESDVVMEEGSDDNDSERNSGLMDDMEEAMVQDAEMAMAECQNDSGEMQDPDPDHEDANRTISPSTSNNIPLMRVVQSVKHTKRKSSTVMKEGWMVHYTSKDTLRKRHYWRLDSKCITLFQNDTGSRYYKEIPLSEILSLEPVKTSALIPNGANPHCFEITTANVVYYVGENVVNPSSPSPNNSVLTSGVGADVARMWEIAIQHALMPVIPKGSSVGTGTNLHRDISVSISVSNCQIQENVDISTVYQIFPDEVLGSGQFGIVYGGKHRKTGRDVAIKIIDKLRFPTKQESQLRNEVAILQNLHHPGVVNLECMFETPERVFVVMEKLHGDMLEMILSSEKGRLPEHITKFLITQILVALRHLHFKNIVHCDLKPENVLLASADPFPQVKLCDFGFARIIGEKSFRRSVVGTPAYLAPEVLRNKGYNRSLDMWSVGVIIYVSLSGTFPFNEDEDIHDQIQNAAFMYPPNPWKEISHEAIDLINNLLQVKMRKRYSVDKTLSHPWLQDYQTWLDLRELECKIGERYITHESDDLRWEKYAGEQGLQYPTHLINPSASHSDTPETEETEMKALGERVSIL

inhibition, inactive:
CSc1cccc(NC(=S)N(Cc2ccccc2)Cc2ccccn2)c1 -9.2%
Cc1cc(N/N=C/c2ccccc2F)c2ccccc2n1 4.69%
CCOC(=O)c1cnc(SCC(=O)Nc2ccccc2C(=O)OC)nc1N -2.4%
Cc1ccc2c(=O)oc(N(C)C)nc2c1 1.27%
Cc1ccc(NC(=O)Cn2c(=O)n(CCC(=O)NC3CCN(Cc4ccccc4)CC3)c(=O)c3ccccc32)cc1 0.69%
C/C(CC(=O)Nc1cccc(C(F)(F)F)c1)=N\NC(=O)C(=O)NCC(C)C 3.3%
CCn1nc(C)c(/C=N/NC(=O)Cc2ccc(Cl)cc2)c1C 3.28%
CCCCCC1CCC(c2nnc(SCC(C)=O)o2)CC1 (configuration not stated) -8%
COc1c(C)cc(C(=O)C2CCCN(S(=O)(=O)c3c(C)noc3C)C2)cc1C (configuration not stated) 11.5%
CCOC(=O)C(CC)/C(C)=N\NC(=O)c1cccc(C)c1 (configuration not stated) -4.87%
COc1cccc(C2SCC(=O)N2c2cccc(C)c2)c1OC (configuration not stated) -7.34%
O=C(CSc1ccc(-c2cccs2)nn1)Nc1ccccc1F 2.17%
Cc1ccccc1NS(=O)(=O)CCCCC(Cl)(Cl)Cl -2.05%
CCC(=O)NC(=S)Nc1ccc(NC(=O)c2ccco2)c(Cl)c1 -0.32%
COC(=O)CNC(=O)C(CCSC)NC(C)=O (configuration not stated) (Ac-[ξM]-Gly-OMe) 9.67%
CC(Oc1ccc(Cl)cc1)c1ccnn1S(C)(=O)=O (configuration not stated) -7.83%
O=C(NCCCN1CCOCC1)c1ccc(N2CCCC2)c([N+](=O)[O-])c1 -1.03%
CN(CCc1cn[nH]c1)C(=O)CC1C(=O)NCCN1Cc1cccc(Oc2ccccc2)c1 (configuration not stated) -3.31%
Cc1ccc(NC(=O)Nc2nnc(-c3ccncc3)s2)cc1 2.87%
O=C(NC1(C(F)(F)F)NC(=O)N(C2CCCCC2)C1=O)c1ccco1 (configuration not stated) -4.49%
CCC(C)NC(=O)/C=C/c1ccc(S(=O)(=O)NCc2ccco2)cc1 (configuration not stated) 7.02%
CC(C)(C)c1nnc(N/N=C/c2ccc(O)cc2)n(N)c1=O -3.71%
CCN(CC(=O)Nc1ccccc1OC)C(=O)Cn1cnc2ccccc2c1=O 7.55%
O=[N+]([O-])c1cc(S(=O)(=O)N2CCCC2)ccc1NN=C1CCCC1 2.42%
CCOC(=O)c1c(NC(=O)C2CCN(S(=O)(=O)c3ccc(Cl)cc3)CC2)sc2c1CCCC2 8.85%
CCn1c2ccccc2c2cc(NC(=O)COC(=O)c3ccccc3Br)ccc21 -14.8%
O=C(N/N=C/c1cccc([N+](=O)[O-])c1)C1CC(=O)N(c2ccc(Br)cc2)C1 (configuration not stated) 0.4%
